Experimental findings from PubChem BioAssay are described below.

Calls of active or inactive are those of the source. How the calls were made is not given here.

The target of this assay is Pantothenate synthetase (Mycobacterium tuberculosis (strain ATCC 25618 / H37Rv)) (UniProt P9WIL5). Nature of the assay: Coupled enzyme confirmation of inhibitors against recombinant Mtb PanC (AID 375).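 Further: 0% = full reaction with vehicle and 100% = no enzyme background.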 Conditions: coupled enzyme assay; at 10 µM, stronger effect = higher value.
Pantothenate synthetase (Mycobacterium tuberculosis (strain ATCC 25618 / H37Rv)), sequence (P9WIL5 whole entry, looked up): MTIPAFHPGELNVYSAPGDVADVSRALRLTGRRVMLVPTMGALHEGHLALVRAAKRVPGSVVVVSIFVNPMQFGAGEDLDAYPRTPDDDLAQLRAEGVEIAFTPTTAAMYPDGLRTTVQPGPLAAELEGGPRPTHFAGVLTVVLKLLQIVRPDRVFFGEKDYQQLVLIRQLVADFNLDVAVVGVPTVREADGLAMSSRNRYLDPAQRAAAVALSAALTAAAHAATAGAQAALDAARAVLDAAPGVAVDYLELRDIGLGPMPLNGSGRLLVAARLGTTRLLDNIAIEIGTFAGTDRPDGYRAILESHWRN
In the case of `Cc1cc(NC(=O)CCC(=O)N(CCc2ccccc2)C(C(=O)NC2CCCC2)c2ccco2)no1` (configuration not stated), the inhibition (commonly the percentage by which the read-out fell short of the control) is 7% (inactive).

As for `O=C(C(c1ccccc1)c1ccccc1)N1CCN(Cc2ccccn2)CC1`, the inhibition is 0% (inactive).

With `Cc1ccccc1NS(=O)(=O)c1ccc(NC(=O)c2ccco2)cc1`, the inhibition was 0% (inactive).

For `O=C(CCN1C(=O)COc2ccccc21)N1CCN(c2ccccn2)CC1`, the inhibition is 0% (inactive).

In the case of `O=C(CCSc1nccn1Cc1ccccc1)N1CCOCC1`, the inhibition was 0% (inactive).

For the molecule `CC(Oc1ccc2oc(-c3ccccc3)c(C(=O)O)c2c1)C(=O)O` (configuration not stated), the inhibition was 0% (inactive).

In the case of `O=c1cc(-c2ccccc2)[nH]c2nc3ccccc3n12`, the inhibition is 0% (inactive).

In the case of `Cc1cc(=O)[nH]c(=S)n1-c1ccccc1`, the inhibition was 17% (inactive).

`CCn1c(CCNC(=O)c2ccc(OC)c(OC)c2)nc2ccccc21`: the inhibition is 3% (inactive).

Turning to `C/C(=C(\C#N)C(=O)NCCCN1CCOCC1)N(C)C`, the inhibition was 0% (inactive).

With `CCSc1oc(-c2cccs2)nc1S(=O)(=O)c1ccccc1`, the inhibition was 4% (inactive).

In the case of `O=S(=O)(c1ccc2c(c1)nc1n2CCC1)N1CCOCC1`, the inhibition is 0% (inactive).

In the case of `Cc1ccc(C(C)C)c(OCCn2c(=O)oc3ccccc32)c1`, the inhibition is 0% (inactive).

In the case of `COc1ccc(CC(=O)NCc2ccccc2)cc1S(=O)(=O)N1CCOCC1`, the inhibition is 0% (inactive).

`CCc1ccc(Nc2cc(=O)n(C3CCCCC3)c(=O)[nH]2)cc1`: the inhibition was 0% (inactive).

Consider `Cn1cc(C(=O)c2ccc(F)cc2)cc1-c1nc2ccccc2n1C`, for which the inhibition is 6% (inactive).

As to `CCCn1c(N)c(C(=O)CSc2nnc(Cc3ccccc3)o2)c(=O)n(C)c1=O`, the inhibition is 2% (inactive).
